# Measurements reported in PubChem BioAssay (NCATS).
# Results filed as inconclusive are left out. Active and inactive are the calls of the source. Calls come from the whole dose curve; as a rule, active = well fitted curve in the direction sought with a large enough effect; inconclusive = small, poorly fitted or top-dose-only effect, or another doubt; inactive = no such curve, though single readings can be large; an effect the other way counts as inactive or inconclusive.
# Assays:
# MKL-1 = assay: qHTS assay to identify novel small-molecules to repurpose for Merkel cell carcinoma treatment (AID 1296009); conditions: MCC and control cell lines, CellTiter-Glo viability, 72 h; series mostly up to 46 µM; note: nearly all actives have a fitted effect of over 60% in size
# Method in brief: (§1)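 CellTiter-Glo luminescence after 72 hr compound exposure at 37 degree celsius gave cell viability. Libraries NPC and MIPE were run as 8- and 11-point dose responses; RLUs normalized to DMSO (negative) and no-cell (cytotoxicity) controls.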
# C33A = assay: Primary qHTS to identify gynecologic anti-cancer compounds using libraries of approved drugs and bioactive compounds (AID 1345084); conditions: Gynecologic cancer cell panel viability, ATPlite luminescence, 48 h; series mostly up to 57.5 µM; note: nearly all actives have a fitted effect of over 55% in size
# Method in brief: (§2)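 Measured: luminescence after ATPlite addition (15 min, RT). Exposure: 48 h, 37 C, 5% CO2.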
# CASKI = assay: as above; conditions: Gynecologic cancer cell panel viability, ATPlite luminescence, 48 h; series mostly up to 57.5 µM
# Method in brief: as §2
# Hek293T = assay: as above; conditions: Gynecologic cancer cell panel viability, ATPlite luminescence, 48 h, control line for the selectivity index; series mostly up to 57.5 µM
# Method in brief: as §2
# OV90 = assay: as above; conditions: Gynecologic cancer cell panel viability, ATPlite luminescence, 48 h; series mostly up to 57.5 µM
# Method in brief: as §2
# PA-1 = assay: as above; conditions: Gynecologic cancer cell panel viability, ATPlite luminescence, 48 h; series mostly up to 57.5 µM
# Method in brief: as §2
# SKOV3 = assay: as above; conditions: Gynecologic cancer cell panel viability, ATPlite luminescence, 48 h; series mostly up to 57.5 µM
# Method in brief: as §2
# Tov-21-G = assay: as above; conditions: Gynecologic cancer cell panel viability, ATPlite luminescence, 48 h; series mostly up to 57.5 µM
# Method in brief: as §2
# Tov112D = assay: as above; conditions: Gynecologic cancer cell panel viability, ATPlite luminescence, 48 h; series mostly up to 57.5 µM
# Method in brief: as §2
# MKL-2 = assay: qHTS assay to identify novel small-molecules to repurpose for Merkel cell carcinoma treatment (AID 1296009); conditions: MCC and control cell lines, CellTiter-Glo viability, 72 h; series mostly up to 46 µM; note: nearly all actives have a fitted effect of over 60% in size
# Method in brief: as §1
# UISO = assay: as above; conditions: MCC and control cell lines, CellTiter-Glo viability, 72 h; series mostly up to 46 µM
# Method in brief: as §1
# WaGa = assay: as above; conditions: MCC and control cell lines, CellTiter-Glo viability, 72 h; series mostly up to 46 µM
# Method in brief: as §1
# Es-2 = assay: Primary qHTS to identify gynecologic anti-cancer compounds using libraries of approved drugs and bioactive compounds (AID 1345084); conditions: Gynecologic cancer cell panel viability, ATPlite luminescence, 48 h; series mostly up to 57.5 µM; note: nearly all actives have a fitted effect of over 55% in size
# Method in brief: as §2
# JEG-3 = assay: as above; conditions: Gynecologic cancer cell panel viability, ATPlite luminescence, 48 h; series mostly up to 57.5 µM
# Method in brief: as §2
# HeLa = assay: as above; conditions: Gynecologic cancer cell panel viability, ATPlite luminescence, 48 h; series mostly up to 57.5 µM
# Method in brief: as §2
# MCC-26 = assay: qHTS assay to identify novel small-molecules to repurpose for Merkel cell carcinoma treatment (AID 1296009); conditions: MCC and control cell lines, CellTiter-Glo viability, 72 h; series mostly up to 46 µM; note: nearly all actives have a fitted effect of over 60% in size
# Method in brief: as §1
# Potency is the fitted concentration of half-maximal effect.
compound,measurement,setting,value
c1cncc(CN2CCC(n3ncc4c(N5CCOCC5)nc(-c5ccc6[nH]ccc6c5)nc43)CC2)c1,Potency,MKL-1,inactive
same,Potency,C33A,31.6 µM (active)
same,Potency,CASKI,10 µM (active)
same,Potency,Hek293T,11.2 µM (active)
same,Potency,OV90,22.4 µM (active)
same,Potency,PA-1,17.8 µM (active)
same,Potency,SKOV3,10 µM (active)
same,Potency,Tov-21-G,12.6 µM (active)
same,Potency,Tov112D,28.2 µM (active)
CNC(=O)c1cccc(-c2ccc3c(N4CCOC[C@H]4C)nc(N4CCOC[C@H]4C)nc3n2)c1,Potency,MKL-2,inactive
same,Potency,UISO,0.166 µM (active)
COc1cc(C=CC(=O)CC(=O)C=Cc2ccc(O)c(OC)c2)ccc1O,Potency,MKL-1,10.8 µM (active)
same,Potency,MKL-2,8.55 µM (active)
same,Potency,UISO,21.5 µM (active)
same,Potency,WaGa,9.59 µM (active)
C=CC(=O)Nc1cccc(Nc2nc(NC3CCC(N(C)C)CC3)nc3c2ncn3C(C)C)c1 (centres undefined),Potency,MKL-1,0.0074 µM (active)
same,Potency,MKL-2,0.0166 µM (active)
same,Potency,UISO,0.418 µM (active)
O=C1NCCc2[nH]c(-c3ccncc3)cc21,Potency,MKL-2,13.2 µM (active)
same,Potency,UISO,4.18 µM (active)
COc1cc(OC)c(C=CS(=O)(=O)Cc2ccc(OC)c(NCC(=O)O)c2)c(OC)c1,Potency,MKL-2,0.0935 µM (active)
COC1=C2C[C@@H](C)C[C@H](OC)[C@@H](O)[C@@H](C)C=C(C)[C@H](OC(N)=O)[C@@H](OC)C=CC=C(C)C(=O)NC(=CC1=O)C2=O,Potency,MKL-1,11.8 µM (active)
same,Potency,MKL-2,8.33 µM (active)
same,Potency,WaGa,20.9 µM (active)
CC1=C(C(=O)Nc2cc3cn[nH]c3cc2F)C(c2ccc(Cl)cc2F)N=C(c2ccnc(Cl)c2)N1 (centres undefined),Potency,MKL-2,20.9 µM (active)
same,Potency,WaGa,10.5 µM (active)
same,Potency,CASKI,inactive
same,Potency,Es-2,inactive
same,Potency,Hek293T,inactive
same,Potency,JEG-3,inactive
same,Potency,OV90,inactive
same,Potency,PA-1,inactive
same,Potency,SKOV3,inactive
same,Potency,Tov-21-G,inactive
same,Potency,Tov112D,inactive
Cc1ccc([N+](=O)[O-])cc1S(=O)(=O)N(C)N=Cc1cnc2ccc(Br)cn12,Potency,MKL-2,0.209 µM (active)
same,Potency,UISO,0.0418 µM (active)
COc1ccc(C[C@@H](C)[C@@H](C)Cc2ccc(OC)c(OC)c2)cc1OC,Potency,MKL-2,3.72 µM (active)
same,Potency,UISO,1.32 µM (active)
same,Potency,WaGa,0.833 µM (active)
CCOC(=O)N1CCN([N+]([O-])=NOc2ccc([N+](=O)[O-])cc2[N+](=O)[O-])CC1,Potency,MKL-1,10.5 µM (active)
same,Potency,MKL-2,6.62 µM (active)
same,Potency,WaGa,11.8 µM (active)
Oc1cc(-c2nc(-c3ccccc3)[nH]c2-c2ccncc2)ccc1Cl,Potency,MKL-1,inactive
same,Potency,MKL-2,inactive
same,Potency,UISO,inactive
same,Potency,C33A,inactive
same,Potency,HeLa,inactive
same,Potency,Hek293T,inactive
same,Potency,JEG-3,inactive
same,Potency,PA-1,inactive
same,Potency,SKOV3,inactive
same,Potency,Tov-21-G,17.8 µM (active)
same,Potency,Tov112D,inactive
COc1cc2c(Nc3ccc(Cl)c(Cl)c3F)ncnc2cc1OCC1C[C@@H]2CN(C)C[C@H]2C1,Potency,MKL-1,7.43 µM (active)
same,Potency,UISO,4.18 µM (active)
same,Potency,WaGa,18.7 µM (active)
Cc1ccc2nc(NCCN)c3ncc(C)n3c2c1,Potency,MKL-2,14.8 µM (active)
same,Potency,UISO,20.9 µM (active)
O=C(NC1CC1)c1cccc(-c2ccc3c(NC(=O)C4CC4)n[nH]c3c2)c1,Potency,MKL-2,inactive
COc1cc(O)c2c(c1)C1OC1C[C@H](O)[C@H](O)C(=O)C=CC[C@H](C)OC2=O (some centres undefined),Potency,UISO,20.9 µM (active)
CNC(=O)c1ccc(Nc2cc(Nc3ccccc3S(=O)(=O)C(C)C)c3cc[nH]c3n2)nc1,Potency,MKL-1,2.64 µM (active)
same,Potency,MKL-2,7.43 µM (active)
same,Potency,UISO,5.9 µM (active)
same,Potency,WaGa,4.18 µM (active)
COc1ccc(Nc2cc(-c3cnc(N)nc3)nc(N3CCOCC3)n2)cn1,Potency,MKL-1,inactive
same,Potency,UISO,4.18 µM (active)
Oc1ccc([C@@H]2Oc3ccc(O)cc3[C@@H]3CCC[C@@H]32)cc1,Potency,MCC-26,inactive
same,Potency,UISO,18.7 µM (active)
same,Potency,C33A,inactive
same,Potency,Es-2,inactive
same,Potency,OV90,inactive
same,Potency,Tov-21-G,inactive
CC[C@]12C=CCN3CC[C@@]4(c5cc([C@@]6(C(=O)OC)C[C@H]7C[C@@H](C(C)(F)F)CN(Cc8c6[nH]c6ccccc86)C7)c(OC)cc5N(C)[C@H]4[C@@](O)(C(=O)OC)[C@H]1OC(C)=O)[C@@H]32,Potency,WaGa,0.0059 µM (active)
Cn1cc(C2=C(c3c4n(c5ccccc35)CCC(CN)C4)C(=O)NC2=O)c2ccccc21 (centres undefined),Potency,MKL-1,20.9 µM (active)
same,Potency,MKL-2,20.9 µM (active)
same,Potency,WaGa,20.9 µM (active)
COc1cc(OC)cc(-c2ccc3ncc4ccc(=O)n(-c5ccc(N6CCNCC6)c(C(F)(F)F)c5)c4c3c2)c1,Potency,MKL-1,18.7 µM (active)
same,Potency,MKL-2,8.33 µM (active)
same,Potency,UISO,16.6 µM (active)
NC(=O)Nc1sc(-c2ccc(F)cc2)cc1C(N)=O,Potency,UISO,4.69 µM (active)
same,Potency,WaGa,5.26 µM (active)
FC(F)(F)c1ccc(Nc2nc3ccc(Oc4ccnc(-c5ncc(C(F)(F)F)[nH]5)c4)cc3[nH]2)cc1,Potency,MCC-26,inactive
same,Potency,C33A,inactive
same,Potency,CASKI,inactive
same,Potency,Es-2,inactive
same,Potency,HeLa,inactive
same,Potency,Hek293T,inactive
same,Potency,JEG-3,inactive
same,Potency,Tov112D,inactive
C=CC(=O)N1CCc2ccc(-n3c(=O)ccc4cnc5ccc(-c6cnn(C)c6)cc5c43)cc21,Potency,MKL-1,1.87 µM (active)
same,Potency,MKL-2,1.87 µM (active)
same,Potency,UISO,6.62 µM (active)
Cc1[nH]c(C=C2C(=O)Nc3ccccc32)c(C)c1CCC(=O)O,Potency,MKL-1,0.372 µM (active)
same,Potency,UISO,0.469 µM (active)
same,Potency,WaGa,0.187 µM (active)
COc1cc(C(=O)NC2CCN(C)CC2)ccc1Nc1ncc2c(n1)N(C1CCCC1)CCC(=O)N2C(C)C,Potency,MKL-1,2.35 µM (active)
same,Potency,WaGa,1.87 µM (active)
Cc1ncc(-c2ccnc(Nc3ccc(S(C)(=O)=O)cc3)n2)n1C(C)C,Potency,CASKI,7.08 µM (active)
same,Potency,Es-2,10 µM (active)
same,Potency,HeLa,7.08 µM (active)
same,Potency,Hek293T,5.01 µM (active)
same,Potency,JEG-3,inactive
same,Potency,PA-1,5.01 µM (active)
same,Potency,Tov-21-G,10 µM (active)
same,Potency,Tov112D,10 µM (active)
CCNC(=O)c1cc2c(-c3cc(OCCN4CCCC4)c(Cl)cc3Cl)nc(N)nc2s1,Potency,MKL-2,inactive
same,Potency,UISO,2.96 µM (active)
same,Potency,WaGa,1.18 µM (active)
COc1ccc(C=Cc2cc(OC)c(OC)c(OC)c2)cc1NC(=O)[C@H](N)CO,Potency,MKL-2,0.0066 µM (active)
same,Potency,UISO,0.0053 µM (active)
CCN(CC)Cc1ccc2cc(COC(=O)Nc3ccc(C(=O)NO)cc3)ccc2c1,Potency,MKL-1,1.87 µM (active)
same,Potency,MKL-2,0.59 µM (active)
same,Potency,UISO,3.72 µM (active)
same,Potency,WaGa,0.526 µM (active)
same,Potency,C33A,3.55 µM (active)
same,Potency,CASKI,6.31 µM (active)
same,Potency,Es-2,6.31 µM (active)
same,Potency,HeLa,6.31 µM (active)
same,Potency,Hek293T,10 µM (active)
same,Potency,JEG-3,3.55 µM (active)
same,Potency,OV90,1 µM (active)
same,Potency,PA-1,1.78 µM (active)
same,Potency,Tov-21-G,7.94 µM (active)
same,Potency,Tov112D,7.08 µM (active)
Cc1cnn(C)c1C(=O)Nc1cc(Nc2ccc3c(C=Cc4ccccn4)n[nH]c3c2)ccc1F,Potency,UISO,16.6 µM (active)
CC(=O)O[C@@]12CO[C@H]1C[C@H](O)[C@@]1(C)C(=O)[C@H](O)C3=C(C)[C@@H](OC(=O)C(O)[C@@H](NC(=O)OC(C)(C)C)c4ccccc4)C[C@@](O)([C@@H](OC(=O)c4ccccc4)[C@@H]21)C3(C)C (some centres undefined),Potency,MKL-1,inactive
same,Potency,MKL-2,inactive
same,Potency,UISO,inactive
same,Potency,WaGa,inactive
O=C(Nc1cc2cc[nH]c2cn1)c1ccccc1,Potency,MKL-1,14.8 µM (active)
same,Potency,C33A,1.41 µM (active)
same,Potency,CASKI,1.78 µM (active)
same,Potency,Es-2,1.58 µM (active)
same,Potency,HeLa,1.41 µM (active)
same,Potency,Hek293T,2.24 µM (active)
same,Potency,JEG-3,1.12 µM (active)
same,Potency,OV90,0.891 µM (active)
same,Potency,PA-1,0.891 µM (active)
same,Potency,SKOV3,2 µM (active)
same,Potency,Tov-21-G,1.26 µM (active)
same,Potency,Tov112D,2 µM (active)
CCc1ccc(C(=O)Nc2cc(CN3CCN(C)CC3)cc(C(F)(F)F)c2)cc1C#Cc1cnc2ccnn2c1,Potency,MKL-2,18.7 µM (active)
same,Potency,OV90,inactive
